# According to ChEMBL document CHEMBL3433997, “St. Jude Leishmania screening dataset” (2016):
# Target: Solute carrier family 2, facilitated glucose transporter member 1 (Homo sapiens) (UniProt P11166)
# Test: ST_JUDE_LEISH: Cytotoxicity at 2uM final concentration against transgenic Leishmania Mexicana promastigotes LmGLUT1 that are glucose transport deficient and complemented with the human glucose transporter GLUT1. Activity is measured by DNA content using SYBR green in vitro
# Type: functional
# Sequence of Solute carrier family 2, facilitated glucose transporter member 1 (Homo sapiens) (P11166 whole entry): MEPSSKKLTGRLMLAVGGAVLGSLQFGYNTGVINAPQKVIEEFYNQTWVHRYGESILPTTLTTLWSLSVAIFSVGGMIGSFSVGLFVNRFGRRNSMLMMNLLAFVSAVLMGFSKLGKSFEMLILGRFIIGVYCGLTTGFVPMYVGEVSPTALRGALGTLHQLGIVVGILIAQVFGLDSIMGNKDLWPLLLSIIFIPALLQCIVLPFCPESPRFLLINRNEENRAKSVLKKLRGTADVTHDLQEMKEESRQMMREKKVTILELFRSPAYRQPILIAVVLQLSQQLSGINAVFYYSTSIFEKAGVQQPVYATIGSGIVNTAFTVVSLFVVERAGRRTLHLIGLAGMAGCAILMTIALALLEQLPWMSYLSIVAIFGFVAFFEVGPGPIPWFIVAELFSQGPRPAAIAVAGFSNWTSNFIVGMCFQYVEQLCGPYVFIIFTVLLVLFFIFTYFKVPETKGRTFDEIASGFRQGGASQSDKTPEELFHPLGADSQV
row,SMILES,inhibition
1,CCOc1cc(C(=O)NCc2cccc(C(F)(F)F)c2)ccc1-c1nc2cc(Cl)ccc2[nH]1,2.15%
2,COc1ccc2nc(C)cc(Nc3ccc(Oc4ccc(Cl)cc4)c(Cl)c3)c2c1,7.89%
3,Cc1cc(N/N=C/c2ccccc2[N+](=O)[O-])c2cc(F)ccc2n1,2.14%
4,O=C(NCCc1cccc(Cl)c1Cl)c1ccc(N2CCN(c3ccncc3)CC2)nc1,38.6%
5,CCOc1cc(Cc2cnc(N)nc2N)cc(Br)c1OC,0.49%
6,CNCc1cccc(-c2ccc3ccnc(N)c3c2)c1,7.92%
7,Oc1ccc(Nc2nc(NCc3ccco3)c3ccccc3n2)cc1,25.1%
8,O=C(Nc1ccc(N2CCN(C(=O)/C=C/c3ccccc3)CC2)c(Cl)c1)c1ccc([N+](=O)[O-])o1,58.5%
9,CC(Oc1ccc(Cl)cc1)C(=O)Nc1cc(C(F)(F)F)ccc1N1CCOCC1 (centres undefined),8.02%
10,CC(=O)Nc1ccc(CN(Cc2ccc(F)cc2)Cc2cccc(Oc3ccccc3)c2)cc1,3.19%
11,Cc1ccc(NC(=O)NC2CCN(c3ccnc4ccccc34)C2)cc1 (centres undefined),5.83%
12,CCNc1cc(C(=O)N[C@@H](Cc2ccccc2)[C@H](O)CNC2CCC(C)(C)CC2)cc(N2CCCCS2(=O)=O)c1,3.16%
13,CNC(=O)c1ccccc1Nc1nc(Nc2ccc(C(=O)O)cc2)ncc1Cl,-1.75%
14,Cc1cccc2nc(-c3cccc(-c4cccc(C(=O)NCc5nccn5C)c4)c3)[nH]c12,11.5%
15,C=C(NC(=O)c1cc(C)cc(C)c1)C(=O)OC,0.48%
16,CC(=O)Nc1ccc(CN2CCC(NC(=O)c3cc(-c4ccc(N(C)C)cc4)cs3)C2)cc1 (centres undefined),1.62%
17,c1ccc(N2CCN(c3cc(-c4cccnc4)nc(-c4ccncc4)n3)CC2)nc1,2.7%
18,Oc1cc(-c2nc(C3(CNCc4ccc(Cl)cc4)CCCCC3)[nH]c2-c2ccncc2)ccc1Cl,4.11%
19,O=C(Nc1cccc(-c2cccc(-c3nc4ccccc4[nH]3)c2)c1)c1csnn1,5.15%
20,CCCNCc1ccc(-c2ccc(CN(CCOC)C(=O)c3ccco3)cc2)nc1,0.5%
21,CC(C)c1cc2c(cc1O)C(Cc1ccccc1Cl)N(C)CC2 (centres undefined),2.73%
22,Cc1cccc2nc(-c3cccc(-c4ccc(NC(=O)CN5CCN(C)CC5)cc4)c3)[nH]c12,2.17%
23,CC(C)(C)c1ccc(CN2CCCCC(NC(=O)c3cc(-c4ccccc4F)cs3)C2)cc1 (centres undefined),-1.83%
24,CCNc1cc(C(=O)N[C@@H](Cc2ccccc2)[C@H](O)CNC23CC4CC(CC(C4)C2)C3)cc(N2CCCCS2(=O)=O)c1,3.41%

# Target: Hexose transporter 1 (Plasmodium falciparum) (UniProt O97467)
# Test: ST_JUDE_LEISH: Cytotoxicity at 2uM final concentration against transgenic Leishmania Mexicana promastigotes LmPfHT that are glucose transport deficient and complemented with the Plasmodium falciparum hexose transporter. Activity is measured by DNA content using SYBR green in vitro
# Type: functional
row,SMILES,inhibition
1,COc1ccc2[nH]c(C)cc(=NN=Cc3cccc(F)c3)c2c1,5.7%
2,Cc1ccc(C(=O)N2CCN(Cc3nccs3)CC2)cc1,-0.14%
3,O=c1cc(NCCCNCc2[nH]c3cc(Cl)ccc3c2Cl)[nH]c2ccccc12,3.33%
4,CS(=O)(=O)NCCCNCc1ccc(-c2cccc(-c3nc4cc(C(F)(F)F)ccc4[nH]3)c2)cc1,3.56%
5,Cc1n[nH]c2ccc(-c3cc(OC[C@@H](N)Cc4ccccc4)cnc3-c3cc4ccccc4s3)cc12,3.69%
6,O=C(/C=C/c1ccccc1O)N1CCC(CCN2CCC(c3c[nH]c4ccccc34)CC2)CC1,-3.35%
7,Cc1cc(N(C)C)nc(Nc2ccc(NC(=O)c3ccccc3Cl)cc2)n1,5.72%
8,N#Cc1cccc(C(=O)NC2CCN(c3ccnc(Nc4ccc(F)cc4)n3)C2)c1 (centres undefined),2.47%
9,CCCCCCn1c2c(c(=N)c3c1CCC3)CCCC2,77.5%
10,CCn1cc(C=C2Oc3c(ccc(O)c3CN3CCCCC3C)C2=O)c2ccccc21 (centres undefined),5.13%
11,COc1ccc(C=NNc2nc3ccccc3[nH]2)cc1O,-1.02%
12,CC(CN(C)C)C(=O)Nc1ccc(-c2ccc(-c3nc4ccccc4[nH]3)cc2)cc1 (centres undefined),3.01%
13,O=C(Nc1ccc(-c2cccc(-c3nc4cc(C(F)(F)F)ccc4[nH]3)c2)cc1)Nc1ccc(Cl)c(Cl)c1,7.67%
14,CCCCCCCC1CC(CC(=O)Nc2ccnc3ccc(OC)cc23)CN1 (centres undefined),0.43%
15,CN1CCCN(Cc2cccc(-c3cccc(NS(=O)(=O)c4cccc5cccnc45)c3)c2)CC1,10.8%
16,O=C(NC1c2ccccc2Oc2ccccc21)c1ccccc1O,-0.11%
17,CCOc1cc(C(=O)NCc2cccc(C(F)(F)F)c2)ccc1-c1nc2cc(Cl)ccc2[nH]1,2.24%
18,COc1ccc2nc(C)cc(Nc3ccc(Oc4ccc(Cl)cc4)c(Cl)c3)c2c1,6.68%
19,Cc1cc(N/N=C/c2ccccc2[N+](=O)[O-])c2cc(F)ccc2n1,1.95%
20,O=C(NCCc1cccc(Cl)c1Cl)c1ccc(N2CCN(c3ccncc3)CC2)nc1,16.9%

row,SMILES,inhibition
1,CCOc1cc(Cc2cnc(N)nc2N)cc(Br)c1OC,2.73%
2,CNCc1cccc(-c2ccc3ccnc(N)c3c2)c1,10.7%
3,Oc1ccc(Nc2nc(NCc3ccco3)c3ccccc3n2)cc1,20.8%
4,O=C(Nc1ccc(N2CCN(C(=O)/C=C/c3ccccc3)CC2)c(Cl)c1)c1ccc([N+](=O)[O-])o1,68%
5,CC(Oc1ccc(Cl)cc1)C(=O)Nc1cc(C(F)(F)F)ccc1N1CCOCC1 (centres undefined),10.4%
6,CC(=O)Nc1ccc(CN(Cc2ccc(F)cc2)Cc2cccc(Oc3ccccc3)c2)cc1,1.73%
7,Cc1ccc(NC(=O)NC2CCN(c3ccnc4ccccc34)C2)cc1 (centres undefined),5.57%
8,CCNc1cc(C(=O)N[C@@H](Cc2ccccc2)[C@H](O)CNC2CCC(C)(C)CC2)cc(N2CCCCS2(=O)=O)c1,1.73%
9,CNC(=O)c1ccccc1Nc1nc(Nc2ccc(C(=O)O)cc2)ncc1Cl,1.77%
10,Cc1cccc2nc(-c3cccc(-c4cccc(C(=O)NCc5nccn5C)c4)c3)[nH]c12,10.8%
11,C=C(NC(=O)c1cc(C)cc(C)c1)C(=O)OC,-0.44%
12,CC(=O)Nc1ccc(CN2CCC(NC(=O)c3cc(-c4ccc(N(C)C)cc4)cs3)C2)cc1 (centres undefined),3.72%
13,c1ccc(N2CCN(c3cc(-c4cccnc4)nc(-c4ccncc4)n3)CC2)nc1,1.5%
14,Oc1cc(-c2nc(C3(CNCc4ccc(Cl)cc4)CCCCC3)[nH]c2-c2ccncc2)ccc1Cl,5.35%
15,O=C(Nc1cccc(-c2cccc(-c3nc4ccccc4[nH]3)c2)c1)c1csnn1,5.92%
16,CCCNCc1ccc(-c2ccc(CN(CCOC)C(=O)c3ccco3)cc2)nc1,0.17%
17,CC(C)c1cc2c(cc1O)C(Cc1ccccc1Cl)N(C)CC2 (centres undefined),-0.25%
18,Cc1cccc2nc(-c3cccc(-c4ccc(NC(=O)CN5CCN(C)CC5)cc4)c3)[nH]c12,3.31%
19,CC(C)(C)c1ccc(CN2CCCCC(NC(=O)c3cc(-c4ccccc4F)cs3)C2)cc1 (centres undefined),-0.56%
20,CCNc1cc(C(=O)N[C@@H](Cc2ccccc2)[C@H](O)CNC23CC4CC(CC(C4)C2)C3)cc(N2CCCCS2(=O)=O)c1,3.36%
